# In all, about 39,000 compounds went through this assay and about 500 (1.3%) were called active. Only a selection was taken, and actives are over-represented in it overall.
# Test system: S. aureus RN4220
# Test: growth inhibition call (relative growth <= 0.2)
# Conditions: 50 µM
row,SMILES,growth inhibition call
1,C[C@H](CO)N1C[C@H](C)[C@@H](CN(C)Cc2ccc(Oc3ccccc3)cc2)Oc2ccc(NS(=O)(=O)c3cccs3)cc2C1=O,inactive
2,C[C@H](CO)N1C[C@H](C)[C@@H](CN(C)C(=O)Nc2cccc(C(F)(F)F)c2)OCc2cnnn2CCCC1=O,inactive
3,C[C@@H]1CN([C@H](C)CO)C(=O)c2cccc(NC(=O)Nc3ccc(C(F)(F)F)cc3)c2O[C@@H]1CN(C)Cc1ccc(Oc2ccccc2)cc1,inactive
4,C[C@@H]1CN([C@H](C)CO)C(=O)c2cc(-c3ccncc3)cnc2O[C@H]1CN(C)S(=O)(=O)c1ccccc1,inactive
5,CC[C@H]1OC(=O)C[C@@H](O)[C@H](C)[C@@H](O[C@@H]2O[C@H](C)[C@@H](O)[C@H](N(C)C)[C@H]2O)[C@@H](CCN2C[C@H](C)C[C@H](C)C2)C[C@@H](C)C(=O)/C=C/C(C)=C/[C@@H]1CO[C@@H]1O[C@H](C)[C@@H](O)[C@@H](OC)[C@H]1OC,active
6,NC[C@H]1O[C@H](O[C@H]2[C@H](O)[C@@H](O[C@H]3O[C@H](CO)[C@@H](O)[C@H](N)[C@H]3O)[C@H](N)C[C@@H]2N)[C@H](N)C[C@@H]1O,active
7,C[C@@H]1CN([C@H](C)CO)C(=O)Cc2cc(NS(=O)(=O)c3cn(C)cn3)ccc2O[C@H]1CN(C)S(C)(=O)=O,inactive
8,C[C@H]1CN([C@@H](C)CO)C(=O)c2cc(NC(=O)CCCN(C)C)ccc2O[C@H]1CN(C)Cc1ccc(C(=O)O)cc1,inactive
9,Cn1nnnc1SCC1=C(C(=O)[O-])N2C(=O)C(NC(=O)C(OC=O)c3ccccc3)C2SC1.[Na+] (stereo unspecified),active
10,CC(C)[C@@H](N)c1nc2ccccc2[nH]1,inactive
11,C=C(NC(=O)C(=C)NC(=O)c1csc(C2=N[C@H]3c4csc(n4)[C@H]4NC(=O)c5csc(n5)[C@H](C(C)(O)[C@@H](C)O)NC(=O)[C@H]5CSC(=N5)C(=CC)NC(=O)[C@H]([C@@H](C)O)NC(=O)c5csc(n5)[C@]3(CC2)NC(=O)[C@H](C)NC(=O)C(=C)NC(=O)[C@H](C)NC(=O)[C@H]([C@H](C)CC)N[C@@H]2C=Cc3c([C@H](C)O)cc(nc3[C@H]2O)C(=O)O[C@@H]4C)n1)C(N)=O (stereo partly specified),inactive
12,C[C@H](CO)N1C[C@H](C)[C@H](CN(C)Cc2ccccc2C(F)(F)F)OCc2ccccc2-c2ccccc2C1=O,inactive
13,C=Cn1cnc2c1c(=O)n(C)c(=O)n2C,inactive
14,CCN(CC)CCS(=O)(=O)[C@@H]1CCN2C(=O)c3coc(n3)CC(=O)C[C@H](O)/C=C(C)/C=C\CNC(=O)/C=C/[C@@H](C)[C@H](C(C)C)OC(=O)[C@@H]12,active
15,Nc1ncn(C[C@@H](O)CO)c2nc(Br)nc1-2,inactive
16,CC[C@H]1OC(=O)C[C@@H](O)[C@H](C)[C@@H](O[C@@H]2O[C@H](C)[C@@H](O[C@H]3C[C@@](C)(O)[C@@H](O)[C@H](C)O3)[C@H](N(C)C)[C@H]2O)[C@@H](CC=O)C[C@@H](C)C(=O)/C=C/C(C)=C/[C@@H]1CO[C@@H]1O[C@H](C)[C@@H](O)[C@@H](OC)[C@H]1OC,active
17,CO[C@@H](CN(C)C(=O)Nc1ccc(C(F)(F)F)cc1)[C@H](C)CN(Cc1ccccc1Cl)[C@H](C)CO,inactive
18,O=C(C[C@@H]1CC[C@H]2[C@@H](COC[C@@H](O)CN2C(=O)Nc2cccc(Cl)c2)O1)NCc1ccccc1F,inactive
19,COc1cc(Cc2cc3c(c(CCc4ccccc4)n2)[Si](C(C)C)(C(C)C)OC3)cc(OC)c1OC,inactive
20,CNC(=O)Cn1cc(Br)cn1,inactive
21,O=C(Nc1ccccc1)c1ccccc1,inactive
22,O=C(NO)c1ccc(C(=O)N/N=C/[C@H](O)[C@@H](O)[C@H](O)CO)cc1,inactive
23,CSCC[C@H](NC(=O)[C@H](Cc1c[nH]c2ccccc12)NC(=O)CNC(=O)[C@@H](NC(=O)[C@H](Cc1ccc(OS(=O)(=O)O)cc1)NC(=O)[C@H](CC(=O)O)NC(=O)[C@H](CCC(N)=O)NC(=O)[C@@H]1CCC(=O)N1)[C@@H](C)O)C(=O)N[C@@H](CC(=O)O)C(=O)N[C@@H](Cc1ccccc1)C(N)=O,inactive
24,CO[C@@H]1CN(C)C(=O)c2ccc(NC(=O)C3CCCC3)cc2OC[C@@H](C)N(C(=O)Nc2ccc(C(F)(F)F)cc2)C[C@H]1C,inactive
25,CCOC(=O)[C@H]1C/C=C/C[C@H](C(=O)OCC)C(=O)O[C@H]2[C@@H](OC)O[C@H](CO)[C@@H](OC(=O)Nc3ccc(Br)cc3)[C@@H]2OC1=O,inactive
26,CC1=C(C(=O)O)N2C(=O)C(NC(=O)C(N)c3ccc(O)cc3)C2SC1 (stereo unspecified),inactive

row,SMILES,growth inhibition call
1,CC(C)C1=CC2=CC[C@H]3[C@](C)(CO)CCC[C@]3(C)[C@@H]2CC1,inactive
2,O=C(C[C@H]1CC[C@@H]2[C@H](COC[C@@H](O)CN2Cc2cc(F)ccc2F)O1)N[C@@H]1CCN(Cc2ccccc2)C1,inactive
3,C[C@@H]1CN([C@@H](C)CO)C(=O)c2cccc(NC(=O)C3CCOCC3)c2O[C@@H]1CN(C)Cc1ccncc1,inactive
4,O=c1[nH]c(=O)n([C@@H]2C[C@@H](O)[C@@H](CO)O2)cc1F,active
5,CON=C(C(=O)NC1C(=O)N2C(C(=O)[O-])=C(COC(C)=O)CSC12)c1csc(N)n1.[Na+] (stereo unspecified),active
6,CCNC1CC(N)C(OC2OC(CN)=CCC2N)C(O)C1OC1OCC(C)(O)C(NC)C1O.O=S(=O)(O)O.O=S(=O)(O)O (stereo unspecified),inactive
7,Cn1cnc(CCNC(=O)C[C@@H]2CC[C@H]3[C@@H](COC[C@@H](O)CN3C(=O)Nc3ccc(C(F)(F)F)cc3)O2)c1,active
8,Brc1ccc(CSc2c[nH]c3ccccc23)cc1,active
9,C[C@H](CO)N1C[C@H](C)[C@@H](CN(C)Cc2ccncc2)OCCCC[C@H](C)Oc2ccc(NC(=O)Nc3ccc4c(c3)OCO4)cc2C1=O,inactive
10,C[C@@H]1CN([C@@H](C)CO)C(=O)c2cccc(NC(=O)c3ccc(-c4nccs4)cc3)c2O[C@@H]1CN(C)Cc1ccc(Cl)c(Cl)c1,inactive
11,NCc1cn(-c2ccccc2)nc1C12CC3CC(CC(C3)C1)C2,active
12,Cc1ccc(S(=O)(=O)Nc2ccc3c(c2)C(=O)N([C@H](C)CO)C[C@@H](C)[C@@H](CN(C)C(=O)CCC(F)(F)F)OCCCC[C@H](C)O3)cc1,inactive
13,CC[C@H]1OC(=O)[C@H](C)[C@@H](O[C@H]2C[C@@](C)(OC)[C@@H](O)[C@H](C)O2)[C@H](C)[C@@H](O[C@@H]2O[C@H](C)C[C@H](N(C)C)[C@H]2O)[C@](C)(OC)C[C@@H](C)C(=O)[C@H](C)[C@@H](O)[C@]1(C)O,active
14,CC(=O)OC1(C(C)=O)CCC2C3CC(C)C4=CC(=O)CCC4(C)C3CCC21C (stereo unspecified),inactive
15,CC[C@H](C)[C@H](N)C1=N[C@H](C(=O)N[C@@H](CC(C)C)C(=O)N[C@H](CCC(=O)O)C(=O)N[C@H](C(=O)N[C@H]2CCCCNC(=O)[C@H](CC(N)=O)NC(=O)[C@@H](CC(=O)O)NC(=O)[C@H](Cc3cnc[nH]3)NC(=O)[C@@H](Cc3ccccc3)NC(=O)[C@H]([C@@H](C)CC)NC(=O)[C@@H](CCCN)NC2=O)[C@@H](C)CC)CS1,active
16,C[C@@H]1CN([C@H](C)CO)C(=O)Cc2cc(NS(=O)(=O)c3ccc(Cl)cc3)ccc2O[C@@H]1CN(C)S(C)(=O)=O,inactive
17,Oc1ccccc1CNc1ccc(C2CCCCC2)cc1,inactive
18,C[C@H]1CCCCO[C@@H](CN(C)S(=O)(=O)c2ccccc2)[C@@H](C)CN([C@@H](C)CO)C(=O)c2cc(NC(=O)c3ccccc3)ccc2O1,inactive
19,Nc1cc(=O)[nH]c(=O)n1Cc1ccccc1,inactive
20,Cc1noc(C)c1NC(=O)Nc1ccc2c(c1)C(=O)N([C@H](C)CO)C[C@H](C)[C@@H](CN(C)C(=O)NC1CCCCC1)OCCCC[C@@H](C)O2,inactive
21,C=CC[C@@H](CC(=O)N[C@H](CO)Cc1ccccc1)C(=O)N[C@H](C)COC(=O)[C@@H](CC=C)CC(=O)OC(C)(C)C,inactive
22,C[C@H](CO)N1C[C@H](C)[C@@H](CN(C)S(=O)(=O)c2ccc(F)cc2)Oc2c(NC(=O)c3ccncc3)cccc2C1=O,inactive
23,C[C@@H]1CN([C@H](C)CO)C(=O)c2cc(NC(=O)C3CC3)ccc2O[C@@H]1CN(C)Cc1ccc(-c2ccccc2)cc1,inactive
24,CC[C@H]1OC(=O)[C@H](C)[C@@H](O[C@H]2C[C@@](C)(OC)[C@@H](O)[C@H](C)O2)[C@H](C)[C@@H](O[C@@H]2O[C@H](C)C[C@H](N(C)C)[C@H]2O)[C@](C)(O)C[C@@H](C)[C@@H]2N[C@@H](COCCOC)O[C@H]([C@H]2C)[C@]1(C)O,active
25,O=C(N[C@H](c1ccc(F)cc1)c1ccc2ccccc2n1)C1CCN(Cc2ccc3ccccc3n2)CC1,inactive
26,CC1(C)SC2C(NC(=O)C(NC(=O)N3CCNC3=O)c3ccccc3)C(=O)N2C1C(=O)[O-].[Na+] (stereo unspecified),active

row,SMILES,growth inhibition call
1,C[C@@H]1CCCCO[C@@H](CN(C)S(=O)(=O)c2cccs2)[C@H](C)CN([C@H](C)CO)C(=O)c2cc(NC(=O)c3ccccc3)ccc2O1,inactive
2,CC(C)NC(=O)Nc1ccc2c(c1)C(=O)N([C@H](C)CO)C[C@H](C)[C@@H](CN(C)C(=O)Nc1ccc(F)cc1)OCCCC[C@H](C)O2,inactive
3,COc1cccc(-c2cn(CC[C@H]3CC[C@H](NC(=O)CN(C)C)[C@@H](CO)O3)nn2)c1,inactive
4,Cc1cn2nc([C@@H]3CCCCN3C(=O)c3cc(Cl)ccc3NS(C)(=O)=O)cc2nc1N1CC[C@H](N)C1,inactive
5,COc1ccc(S(=O)(=O)Nc2ccc3c(c2)C(=O)N([C@H](C)CO)C[C@@H](C)[C@@H](CN(C)Cc2ccccc2)OCCCC[C@@H](C)O3)cc1,inactive
6,Cc1noc(C)c1NC(=O)Nc1ccc2c(c1)C(=O)N([C@@H](C)CO)C[C@@H](C)[C@H](CN(C)C(=O)Nc1ccc(C(F)(F)F)cc1)O2,inactive
7,CN(C)c1ccc(O)c2c1C[C@H]1C[C@H]3[C@H](N(C)C)C(=O)C(C(N)=O)=C(O)[C@@]3(O)C(=O)[C@H]1C2=O,inactive
8,O=C(Nc1ccc([N+](=O)[O-])cc1Cl)c1cc(Cl)ccc1O,inactive
9,CO[C@H](CN(C)C(=O)Nc1ccc(C(F)(F)F)cc1)[C@@H](C)CN(Cc1ccccc1Cl)[C@@H](C)CO,inactive
10,CCc1nc2ccc(C(=O)NCCN3CCNC3=O)cn2c1N(CC)Cc1cccc(Br)c1,inactive
11,COc1ccc2c3c([nH]c2c1)[C@H](CO)N(C[C@]13CCN(CC1)CC1CCCC1)C(=O)Nc1cccc(c1)F,inactive
12,Cc1ccc(S(=O)(=O)N(C)C[C@H]2Oc3ccc(NS(=O)(=O)c4c(C)noc4C)cc3CC(=O)N([C@H](C)CO)C[C@H]2C)cc1,inactive
13,C[C@@H]1CN([C@@H](C)CO)S(=O)(=O)c2ccc(C#CCN(C)C)cc2O[C@H]1CN(C)Cc1cccnc1,inactive
14,C[C@@H]1CN([C@H](C)CO)C(=O)Cc2cc(NS(C)(=O)=O)ccc2O[C@H]1CN(C)S(=O)(=O)c1cn(C)cn1,inactive
15,C[C@@H]1CN([C@@H](C)CO)C(=O)c2cc(NC(=O)CCN3CCOCC3)ccc2O[C@H]1CN(C)S(=O)(=O)c1ccc(F)cc1,inactive
16,Cc1noc(C)c1NC(=O)Nc1ccc2c(c1)C(=O)N([C@H](C)CO)C[C@@H](C)[C@H](CN(C)C(=O)Nc1cccc3ccccc13)O2,inactive
17,COC1=C2C[C@H](C)C[C@H](OC)[C@@H](O)[C@H](C)/C=C(\C)[C@H](OC(N)=O)[C@H](OC)/C=C/C=C(\C)C(=O)NC(=CC1=O)C2=O,inactive
18,C[C@@]12CCC[C@](C)(C(=O)O[C@@H]3O[C@H](CO)[C@@H](O)[C@H](O)[C@H]3O)[C@@H]1CC[C@]13C[C@H](CC[C@@H]12)[C@](O)(CO)C3,inactive
19,OC[C@H]1O[C@H]2O[C@@H]3[C@@H](O)[C@H](O)[C@H](O[C@@H]4[C@@H](O)[C@H](O)[C@H](O[C@@H]5[C@@H](O)[C@H](O)[C@H](O[C@@H]6[C@@H](O)[C@H](O)[C@H](O[C@@H]7[C@@H](O)[C@H](O)[C@H](O[C@@H]8[C@@H](O)[C@H](O)[C@H](O[C@@H]1[C@@H](O)[C@@H]2O)O[C@@H]8CO)O[C@@H]7CO)O[C@@H]6CO)O[C@@H]5CO)O[C@@H]4CO)O[C@@H]3CO,inactive
20,O=C1O[C@@H](c2ccccc2)[C@@H](c2ccccc2)N2[C@@H](c3ccc(O)cc3)[C@]3(C(=O)Nc4ccc(C#CC5=CCCCC5)cc43)[C@@H](C(=O)N3CCCCCCC3)[C@H]12,inactive
21,C[C@@H]1CCCCO[C@@H](CN(C)Cc2ccccc2)[C@H](C)CN([C@H](C)CO)C(=O)c2cc(NC(=O)Nc3ccccc3)ccc2O1,inactive
22,COc1cc(N2CCC(N3CCN(C)CC3)CC2)ccc1Nc1ncc(Cl)c(Nc2ccccc2S(=O)(=O)C(C)C)n1,inactive
23,C[C@@H]1CCCCO[C@@H](CN(C)S(=O)(=O)c2ccccc2)[C@@H](C)CN([C@H](C)CO)C(=O)c2cc(NS(=O)(=O)c3ccc(Cl)cc3)ccc2O1,inactive
24,C[C@H]1CN([C@@H](C)CO)C(=O)c2cc(NC(=O)Cn3cnnn3)ccc2O[C@@H]1CN(C)C(=O)Nc1ccccc1,inactive
